# Assay results as given in PubChem BioAssay (NCATS).
# “And” between values parts separate entries of the source, which are not always exact repeats. Equal values may be shown once. Unmarked numbers belong to inactive results. Inconclusive results are not listed. A call without a number means that no potency is given here. The source made the active and inactive calls. Unless noted, calls come from the whole dose curve; as a rule, active = well fitted curve in the direction sought with a large enough effect; inconclusive = small, poorly fitted or top-dose-only effect, or another doubt; inactive = no such curve, though single readings can be large; an effect the other way counts as inactive or inconclusive.
# Columns and labels:
# [1] = target: Glucocorticoid receptor (Homo sapiens) (UniProt P04150); test: GR-GFP Redistribution (AID 450;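 active = compounds whose dose series gives a full or clear partial fitted curve of increased nuclear translocation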; note: potency is the fitted concentration of half-maximal effect); settings: U2OS GR-GFP nuclear translocation, laser cytometry, 2 h
# Chain of Glucocorticoid receptor (Homo sapiens) (P04150 whole entry, looked up, the tested form may be a part): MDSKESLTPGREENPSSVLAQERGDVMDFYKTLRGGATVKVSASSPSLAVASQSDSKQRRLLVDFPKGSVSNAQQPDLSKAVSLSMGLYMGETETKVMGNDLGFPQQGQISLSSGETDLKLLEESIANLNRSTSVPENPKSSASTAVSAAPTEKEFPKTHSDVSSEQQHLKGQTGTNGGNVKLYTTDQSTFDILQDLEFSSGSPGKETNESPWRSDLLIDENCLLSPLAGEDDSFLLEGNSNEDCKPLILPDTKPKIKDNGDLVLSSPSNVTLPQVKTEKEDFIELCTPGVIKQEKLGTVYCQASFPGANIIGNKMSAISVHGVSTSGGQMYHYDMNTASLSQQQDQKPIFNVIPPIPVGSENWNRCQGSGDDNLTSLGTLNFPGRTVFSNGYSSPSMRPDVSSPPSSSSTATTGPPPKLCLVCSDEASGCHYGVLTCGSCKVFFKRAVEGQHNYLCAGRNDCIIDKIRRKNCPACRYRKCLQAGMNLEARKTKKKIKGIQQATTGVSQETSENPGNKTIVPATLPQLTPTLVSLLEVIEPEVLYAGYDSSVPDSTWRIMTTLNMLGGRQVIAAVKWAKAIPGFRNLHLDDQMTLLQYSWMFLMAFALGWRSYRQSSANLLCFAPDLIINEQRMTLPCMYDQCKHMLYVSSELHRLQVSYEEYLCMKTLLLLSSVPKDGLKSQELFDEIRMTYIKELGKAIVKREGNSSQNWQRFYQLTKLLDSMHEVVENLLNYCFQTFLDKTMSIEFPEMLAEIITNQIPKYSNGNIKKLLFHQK
# [2] = target: Glucocorticoid receptor (Homo sapiens) (UniProt P04150); test: GR-EFC Redistribution (AID 451; calls by dose curve; note: potency is the fitted concentration of half-maximal effect); settings: CHO-K1 GR-EFC translocation, beta-gal luminescence, 2 h
# Method in brief: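 Translocation of GR-ED fusion to nuclear EA restores b-gal, read by luminescence after 1 h room-temperature detection. Engineered CHO-K1 biosensor cells, 1,000/well, exposed 2 h at 37 C to titrations up to 46 uM final.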
# [3] = target: 3',5'-cyclic-AMP phosphodiesterase 4B (Homo sapiens) (UniProt Q07343); test: qHTS Assay for Inhibitors of PDE-IV (AID 607; active = well fitted activation curve with a large enough effect in the main read-out, with a control signal flat, not every such curve was filed as active); settings: HEK293 ACTOne CNG channel cells, membrane potential fluorescence; series mostly up to 22.9 µM
# Chain of 3',5'-cyclic-AMP phosphodiesterase 4B (Homo sapiens) (Q07343 whole entry, looked up): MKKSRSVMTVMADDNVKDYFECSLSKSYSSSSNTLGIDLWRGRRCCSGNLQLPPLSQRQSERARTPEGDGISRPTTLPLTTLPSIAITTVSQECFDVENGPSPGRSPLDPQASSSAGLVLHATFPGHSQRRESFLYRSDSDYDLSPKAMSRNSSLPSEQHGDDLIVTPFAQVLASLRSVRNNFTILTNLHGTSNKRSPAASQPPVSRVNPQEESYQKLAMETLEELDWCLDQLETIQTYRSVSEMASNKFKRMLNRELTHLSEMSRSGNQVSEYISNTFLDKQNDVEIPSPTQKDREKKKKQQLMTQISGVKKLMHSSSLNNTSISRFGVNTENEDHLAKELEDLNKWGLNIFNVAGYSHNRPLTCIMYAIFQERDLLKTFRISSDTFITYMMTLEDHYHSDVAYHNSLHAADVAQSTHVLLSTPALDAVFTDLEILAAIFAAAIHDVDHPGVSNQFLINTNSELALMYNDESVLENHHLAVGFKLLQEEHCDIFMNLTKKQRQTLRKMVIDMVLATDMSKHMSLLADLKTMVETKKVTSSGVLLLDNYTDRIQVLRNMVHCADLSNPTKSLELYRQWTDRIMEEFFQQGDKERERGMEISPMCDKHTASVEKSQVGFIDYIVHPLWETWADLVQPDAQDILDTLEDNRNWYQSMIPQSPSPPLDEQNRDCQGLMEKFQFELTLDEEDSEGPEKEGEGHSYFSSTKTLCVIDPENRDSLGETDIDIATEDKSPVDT
# Method in brief: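 ACTOne HEK293 cells carry a modified cAMP-gated CNG channel and express endogenous PDE4; plated 1000 cells/well, compounds up to 22.9 uM final. Membrane-potential dye fluorescence (ex 535/em 590) was read; parental cells received 10 uM forskolin + 100 uM RO 20-1724.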
# [4] = Cell Viability - N2a (AID 540); settings: N2a mouse neuroblastoma cell viability; series mostly up to 92.2 µM;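 note: cells exposed to compound for 40 h at 37 °C; nearly all actives have a fitted effect of over 45% in size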
# Method in brief: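 First, 1500 N2a cells per well incubate 5 hr at 37 °C; next, compounds are added and incubated 40 hr at 37 °C; finally CellTiter-Glo is added and luminescence read after 20 min, with AC50 derived by Hill modeling.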
# [5] = Cell Viability - NIH 3T3 (AID 541); settings: NIH 3T3 cell viability, qHTS; series mostly up to 92.2 µM;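 note: cells exposed to compound for 40 hours; nearly all actives have a fitted effect of over 25% in size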; note: potency is the fitted concentration of half-maximal effect
# Method in brief: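 AC50 values reflect concentration-dependent loss of intracellular ATP in NIH 3T3 cells after 40 hr treatment in complete culture medium, quantified by luciferase-based luminescence.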
# [6] = Cell Viability - HUV-EC-C (AID 542); settings: HUV-EC-C endothelial cell viability, qHTS; series mostly up to 92.2 µM;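 note: cells exposed to compound for 40 hours; nearly all actives have a fitted effect of over 35% in size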
# Method in brief: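 Decrease in cellular ATP, quantified by luciferase luminescence, reflects toxicity in normal human vascular endothelial HUV-EC-C cells given compound for 40 hr in complete culture medium. Values are AC50s from concentration-response curves.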
# [7] = Cell Viability - H-4-II-E (AID 543); settings: H-4-II-E rat hepatoma viability; series mostly up to 92.2 µM;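 note: cells exposed to compound for 40 hours; nearly all actives have a fitted effect of over 35% in size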; note: potency is the fitted concentration of half-maximal effect
# Method in brief: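 Here, cytotoxicity is measured in the rat hepatoma line H-4-II-E as loss of intracellular ATP after 40 hr compound treatment, detected by luciferase luminescence.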
# [8] = Cell Viability - SH-SY5Y (AID 544); settings: SH-SY5Y neuroblastoma cell viability; series mostly up to 92.2 µM;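 note: cells exposed to compound for 40 hours; nearly all actives have a fitted effect of over 55% in size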
# Method in brief: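 Cytotoxicity is scored as a concentration-dependent fall in intracellular ATP in human SH-SY5Y cells treated 40 hr in complete culture medium. Potency is expressed as AC50 from a Hill equation fit.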
# [9] = Cell Viability - Renal Proximal Tubule (AID 545); settings: renal proximal tubule cells viability, primary cells of rat origin; series mostly up to 91.7 µM;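 note: cells exposed to compound for 40 hours; nearly all actives have a fitted effect of over 40% in size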
# Method in brief: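 Luminescent ATP signal (CellTiter-Glo) served as the viability read-out after 40 hr compound exposure of freshly isolated rat proximal tubule cells at 37 °C. Concentration-dependent ATP loss was fitted with the Hill equation to give AC50.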
# [10] = Cell Viability - Mesenchymal (AID 546); settings: mesenchymal cells viability, qHTS; series mostly up to 91.7 µM;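 note: cells exposed to compound for 40 hours before reading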
# Method in brief: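 AC50 values reflect the drop in intracellular ATP in a human kidney mesenchymal line derived from normal glomeruli. Treatment lasts 40 hr at 37 °C in complete medium, and the signal comes from CellTiter-Glo luminescence.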
# [11] = Cellular Toxicity (caspase-3) HepG2 (AID 654); settings: HepG2 caspase-3 activation, luminescence, 0% = DMSO only, 100% = tamoxifen; series mostly up to 92.2 µM;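 note: cells exposed to compound for 16 hours before reading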
# Method in brief: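 qHTS, HepG2, 1500 cells/well, complete medium; cpd 16 h 37 °C; Caspase-Glo 3/7, 20 min RT; lum. Norm: DMSO vs 100 uM tamoxifen; AC50 Hill fit.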
# [12] = Cellular Toxicity (caspase-3) Jurkat (AID 655); settings: Jurkat caspase-3 activation, luminescence, DMSO = 0%, tamoxifen = 100%; series mostly up to 92.2 µM;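 note: cells exposed to compound for 16 h at 37 °C before reading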
# Method in brief: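 5000 Jurkat cells/well; compound 16 hr, 37 °C; Caspase-Glo 3/7 added, 20 min RT; luminescence read. Norm: DMSO = 0%, tamoxifen 100 uM = 100%. AC50, Hill model.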
# [13] = Cellular Toxicity (caspase-3) HUV-EC-C (AID 656); settings: HUV-EC-C cells, caspase-3 activation (apoptosis), vehicle = 0, 100 µM tamoxifen = 100%; series mostly up to 92.2 µM
# Method in brief: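 qHTS; HUV-EC-C, 1000 cells/well; 5 hr settle, 16 hr cmpd, 37°C; Caspase-Glo 3/7, 20 min RT; luminescence. Norm: DMSO = 0%, tamoxifen 100 uM = 100%. Hill-fit AC50.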
# [14] = Cellular Toxicity (caspase-3) SHSY5Y (AID 657); settings: SH-SY5Y caspase-3 activation, DMSO zero, 10 µM staurosporine = 100%; series mostly up to 91.7 µM;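 note: cells exposed to compound for 16 hours at 37 °C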
# Method in brief: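 qHTS, SH-SY5Y, 1500 cells/well, 5 h pre-incubation 37 °C; compound 16 h 37 °C; Caspase-Glo 3/7 1 h RT; luminescence. Norm.: DMSO = 0, 10 uM staurosporine = 100%. Hill fit → AC50.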
# [15] = Cellular Toxicity (caspase-3) BJ (AID 658); settings: BJ fibroblasts, luminescence, normalized: DMSO 0%, staurosporine 100%; series mostly up to 91.7 µM
# Method in brief: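 Readout: Caspase-Glo 3/7 luminescence increase in BJ cells after 16 hr treatment at 37 °C. Staurosporine and tamoxifen served as positive controls; AC50 values came from Hill modelling of data normalized to DMSO and 10 uM staurosporine.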
# [16] = Cellular Toxicity (caspase-3) MRC-5 (AID 659); settings: MRC-5 cells, luminescence, normalized: DMSO 0%, 10 µM staurosporine 100%; series mostly up to 91.7 µM
# Method in brief: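 Concentration-dependent caspase 3/7 activation is measured in human normal lung fibroblasts (MRC-5) following 16-hour treatment. AC50 values come from standard Hill-equation modeling of luminescence normalized to DMSO and 10 uM staurosporine.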
# [17] = Cellular Toxicity (caspase-3) Mesangial (AID 660); settings: mesangial cells, normalized: DMSO 0%, 100 µM tamoxifen 100%; series mostly up to 91.7 µM;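 note: combined caspase 3 and 7 activity read by Caspase-Glo luminescence; cells exposed to compound for 16 h before the caspase read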
# Method in brief: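 Concentration-response qHTS: compound-induced rise in caspase 3/7 luminescence in human mesangial cells after 16 h, normalized to DMSO and 100 uM tamoxifen controls.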
# [18] = Cellular Toxicity (caspase-3) SK-N-SH (AID 661); settings: SK-N-SH caspase-3 activation, qHTS, DMSO as zero, staurosporine as full; series mostly up to 91.7 µM
# Method in brief: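 Caspase 3/7 activation is measured as a luminescence increase from aminoluciferin released by substrate cleavage in SK-N-SH cells after 16 hr compound treatment; values are AC50 from concentration-response curves.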
# [19] = Cellular Toxicity (caspase-3) H-4-II-E (AID 663); settings: H-4-II-E rat hepatoma, scaled: DMSO 0%, 100 µM tamoxifen 100%; series mostly up to 92.2 µM;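 note: cells exposed to compound for 16 hr before readout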
# Method in brief: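 Apoptosis induction is scored as increased luminescence from caspase 3/7 substrate cleavage in rat hepatoma H-4-II-E cells exposed to compound for 16 hr. Activity is scaled between DMSO and 100 uM tamoxifen.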
# [20] = Cellular Toxicity (caspase-3) Hek293 (AID 664); settings: HEK293 caspase-3 activation, DMSO = 0%, 100 µM tamoxifen = 100%; series mostly up to 92.2 µM;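 note: cells exposed to compound for 16 h at 37 °C before readout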
# Method in brief: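 Activation of caspase-3/7 is measured as increased luminescence from cleaved peptide-aminoluciferin substrate in HEK293 cells treated 16 hours at 37 °C. AC50 values come from Hill-equation fits of concentration-response data.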
smiles,measurement,setting,value
Cc1ccccc1C(OCCN(C)C)c1ccccc1 (configuration not stated),Potency,[1],> 20.6 µM
CCOC(=O)C1=C[C@@]2(CC)CCCN3CCc4c(n1c1ccccc41)[C@H]32,Potency,[1],> 46 µM and > 20.6 µM
same,Potency,[2],> 46 µM and > 20.6 µM
same,outcome,[3],inactive
O=C1CCc2cc(OCCCCc3nnnn3C3CCCCC3)ccc2N1,Potency,[1],> 46 µM and > 20.6 µM
same,Potency,[2],> 46 µM
same,outcome,[3],inactive
NC(=O)c1cnccn1,Potency,[1],> 46 µM
same,Potency,[2],> 46 µM
same,outcome,[4],inactive
same,Potency,[5],inactive
same,outcome,[6],inactive
same,Potency,[7],inactive
same,outcome,[8],inactive
same,outcome,[9],inactive
same,outcome,[10],inactive
same,outcome,[3],inactive
same,outcome,[11],inactive
same,outcome,[12],inactive
same,outcome,[13],inactive
same,outcome,[14],inactive
same,outcome,[15],inactive
same,outcome,[16],inactive
same,outcome,[17],inactive
same,outcome,[18],inactive
same,outcome,[19],inactive
same,outcome,[20],inactive
CC(C)C[C@H](NC(=O)[C@@H](O)[C@H](N)Cc1ccccc1)C(=O)O,Potency,[1],> 46 µM
same,Potency,[2],> 46 µM
Cn1cnc([N+](=O)[O-])c1Sc1ncnc2nc[nH]c12,Potency,[1],> 46 µM and > 20.6 µM
same,Potency,[2],> 46 µM and > 20.6 µM
same,Potency,[5],3.98 µM (active)
same,outcome,[6],inactive
same,Potency,[7],0.631 µM (active)
same,outcome,[3],inactive
same,outcome,[11],inactive
same,outcome,[12],inactive
same,outcome,[13],inactive
same,outcome,[14],inactive
same,outcome,[15],inactive
same,outcome,[16],inactive
same,outcome,[17],inactive
same,outcome,[18],inactive
same,outcome,[19],inactive
same,outcome,[20],inactive
CCC(C)(C)C(=O)O[C@H]1C[C@@H](C)C=C2C=C[C@H](C)[C@H](CC[C@@H]3C[C@@H](O)CC(=O)O3)[C@H]21,Potency,[1],> 46 µM
same,Potency,[2],> 46 µM
Cc1cnc(NC(=O)C2=C(O)c3ccccc3S(=O)(=O)N2C)s1,Potency,[1],> 46 µM and > 20.6 µM
same,Potency,[2],> 46 µM
O=NN(CCCl)C(=O)NCCCl,Potency,[1],> 46 µM
same,Potency,[2],> 46 µM
same,outcome,[3],inactive
